Screens as filed in PubChem.
ELG1 repair inh – qHTS screen for small molecules that inhibit ELG1-dependent DNA repair in human embryonic kidney (HEK293T) cells expressing luciferase-tagged ELG1 | HEK293T ELG1-luciferase reporter, luminescence, 16 h; DNA damage induced by 5-fluorouridine | Potency, µM (highest dose often 46.1 µM), inactives show at the top dose activity change, negative = inhibition, most hits filed as inhibitors | actives 2.3% (n = 330,000) | AID 504467, 2011; note: potency is the fitted concentration of half-maximal effect; nearly all actives have a fitted effect of over 55% in size
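Reporter activity after DNA damage by 5-fluorouridine is monitored. Compound-treated cells incubate 16 hr at 37 °C, then ONE-Glo is added for 30 min before luminescence reading.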
FBPA coupling cs – qHTS Assay for Inhibitors of Fructose-1,6-bisphosphate Aldolase from Giardia Lamblia: Coupling assay counterscreen; coupling enzyme system counterscreen, AmpLite Red fluorescence; activity change, negative = inhibition, % at 58.2 µM, hits read low; actives 0.67% (n = 290,000); in the data active = activity change below about -30%
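First, compound is pin-transferred into glyceraldehyde-3-phosphate coupling-enzyme reagent at 57.5 uM final and held 10 min at RT. Next, substrate, coupling system and AmpLite Red are added. After 20 min RT, fluorescence (525/598 nm) is read.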
TSHR antagonist – Antagonists of the Thyroid Stimulating Hormone Receptor: HTS campaign; Thyrotropin receptor (Homo sapiens), P16473; TSHR-expressing cells, TSH-stimulated cAMP HTRF, 2 h; stronger effect = lower value; activity change, negative = inhibition, % at 11.5 µM; actives 0.2% (n = 330,000);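 active = activity change below a set negative limit, meaning inhibition stronger than a set level, cut at about -70% in these data; inconclusive = activity change between two set negative limits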
Target sequence (P16473 whole entry, looked up): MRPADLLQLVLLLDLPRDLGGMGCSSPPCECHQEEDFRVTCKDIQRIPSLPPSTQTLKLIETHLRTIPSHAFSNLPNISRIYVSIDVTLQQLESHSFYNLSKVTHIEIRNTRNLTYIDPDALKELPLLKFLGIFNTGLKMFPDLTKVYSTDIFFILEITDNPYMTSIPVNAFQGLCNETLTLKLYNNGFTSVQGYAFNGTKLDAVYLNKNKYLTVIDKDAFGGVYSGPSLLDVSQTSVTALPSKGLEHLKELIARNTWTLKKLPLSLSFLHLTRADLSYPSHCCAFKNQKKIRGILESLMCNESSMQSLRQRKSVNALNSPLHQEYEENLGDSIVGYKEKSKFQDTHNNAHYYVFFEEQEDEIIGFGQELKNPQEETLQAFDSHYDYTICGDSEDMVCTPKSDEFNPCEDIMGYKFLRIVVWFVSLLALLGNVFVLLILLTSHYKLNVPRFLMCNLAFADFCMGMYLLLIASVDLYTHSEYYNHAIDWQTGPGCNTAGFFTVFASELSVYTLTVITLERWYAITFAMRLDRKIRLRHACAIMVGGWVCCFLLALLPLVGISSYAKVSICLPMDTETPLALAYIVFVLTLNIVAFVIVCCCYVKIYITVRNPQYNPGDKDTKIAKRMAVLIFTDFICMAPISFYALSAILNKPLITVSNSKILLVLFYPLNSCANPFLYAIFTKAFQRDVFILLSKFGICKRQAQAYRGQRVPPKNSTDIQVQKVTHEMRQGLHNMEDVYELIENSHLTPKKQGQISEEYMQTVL
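TSHR-expressing cells were treated with compounds, then stimulated with TSH at EC80 (4nM final) for 2 hours at 37 deg C. Cellular cAMP was measured by HTRF competition between lysate cAMP and cAMP-d2 for a cryptate-labelled anti-cAMP antibody.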
Gal4-VP16 FLuc – VP16 counterscreen qHTS for inhibitors of ROR gamma transcriptional activity | AID 2546, 2010 | Potency, µM (series often up to 53.6 µM), without a hit: top-dose activity, negative = inhibition, hits mostly inhibitors | actives 3.5% (n = 310,000) | Drosophila S2 Gal4-VP16 UAS-luciferase, luminescence, 20 h;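 note: Gal4-VP16 expression switched on by copper sulfate through the metallothionein promoter; potency is the fitted concentration of half-maximal effect; nearly all actives have a fitted effect of over 50% in size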
RORg inh – qHTS for inhibitors of ROR gamma transcriptional activity; Drosophila S2 Gal4-RORgamma UAS-luciferase reporter, 20 h; AID 2551, 2010; Potency, µM (titrated, usually from 53.6 µM), for the others: at the top dose activity change, negative = inhibition, actives largely listed as inhibitors; actives 5.4% (n = 310,000); Nuclear receptor ROR-gamma (Mus musculus), P51450; note: potency is the fitted concentration of half-maximal effect; nearly all actives have a fitted effect of over 60% in size
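In this cell-based reporter format, copper sulfate (700 uM final) drives Gal4–ROR gamma fusion expression from a metallothionein promoter in Drosophila Schneider cells; compounds preincubated 1 hr, reporter read after 20 hr at ambient temperature.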
Starred values were filed as active, the others as inactive; ? = inconclusive; nt = no result shown; [ ] = another dose, or the depositor's remark. Only some compounds are listed: those with a hit (about 8% of all), similar ones and a draw of the others. Unless noted, calls come from the whole dose curve; as a rule, active = well fitted curve in the direction sought with a large enough effect; inconclusive = small, poorly fitted or top-dose-only effect, or another doubt; inactive = no such curve, though single readings can be large; an effect the other way counts as inactive or inconclusive. % is set by controls: 0 for no effect and ±100 for the full control effect.

SMILES	ELG1 repair inh	FBPA coupling cs	TSHR antagonist	Gal4-VP16 FLuc	RORg inh
Cc1cccnc1NC(=O)c1sc2ccccc2c1Cl	?	nt	-7.9	8.91µM*	8.91µM*
CC(C)c1ccc(N(CC(=O)NCc2ccco2)C(=O)CCC(=O)Nc2ccccn2)cc1	-15.4%	-0.1	-5.9	-1.3%	40.8%
CCSc1nnc(NC(=O)c2cccc(OCc3c(C)noc3C)c2)s1	?	1.7	-2.9	5.9%	-44.9%
Cc1ccc(C)c(Cn2c(O)c(N=NC(=S)Nc3ccccc3F)c3ccccc32)c1	?	0.0	4.6	?	-42.1%
CCn1c2c(c(=N)c3ccccc31)CCC2	20.6µM*	-0.5	-4.8	-19.1%	27.2%
CS(=O)(=O)N(CC(=O)N1CCOCC1)c1cccc(F)c1	14.1%	-3.4	-93.2*	-19.0%	0.5%
N#Cc1cccc(S(=O)(=O)NNC(=O)C23CC4CC(CC(C4)C2)C3)c1	-0.3%	nt	-2.7	nt	nt
COCCNC(=O)c1cnn2c(C(F)(F)F)cc(-c3ccc(C)cc3)nc12	5.8µM*	1.7	4.4	-1.7%	8.0%
CCCc1c(C(=O)N/N=C/c2cccs2)nnn1-c1nonc1N	11.7%	-0.9	-1.0	6.31µM*	?
COc1cc(N=c2ssnc2Cl)cc(OC)c1	-24.1%	-12.2	-5.7	7.08µM*	3.98µM*
O=C(Nc1ncc(Cc2cc(Cl)ccc2Cl)s1)c1ccc([N+](=O)[O-])cc1	?	1.0	-2.4	4.47µM*	1µM*
O=C(Nc1ncnc2sc3c(c12)CCCC3)c1ccncc1	-17.8%	3.4	-3.2	11.2µM*	?
Cc1nc(NC(=S)NC(=O)COc2ccc(Cl)cc2)ccc1Br	18.3%	-1.4	5.5	-6.2%	-35.4%
O=C(NC(=S)N1CCCC1)c1ccc(Cl)cc1	24.2%	nt	-1.5	14.3%	11.4%
CCOc1cc(N2CCOCC2)c(OCC)cc1NC(=O)c1cccc(S(=O)(=O)N2CCOCC2)c1	16.4µM*	nt	-88.5*	nt	nt
Cc1n(N)c2ccccc2[n+]1CC(=O)c1ccccc1	-17.3%	2.5	-1.2	4.4%	1.9%
Cc1cc(OCC(=O)NNC(=S)NCC2CCCO2)cc(C)c1Cl (stereo unspecified)	?	nt	-12.4	6.31µM*	3.16µM*
O=C(CN1CCCC1)Nc1ccccc1Cl	0.0%	2.3	2.6	-9.5%	-11.3%
COC(=O)C1(Cc2ccccc2)C2c3cc(C(=O)N4CCCC4)n(Cc4ccc(OC(F)(F)F)cc4)c3CC2CN1C(=O)c1ccccc1 (stereo unspecified)	nt	-6.1	nt	2.4%	25.8%
COc1ccc2c(c1)CCc1sc(NC(=O)c3ccc(C)cc3)nc1-2	?	nt	-21.2	1µM*	0.141µM*
Cc1cc(C#N)c2ccccc2n1	18.3%	0.7	26.5	7.0%	-9.7%
O=C1CCCN1CCCNC(=S)Nc1ccc(Nc2ccccc2)cc1	14.6µM*	8.2	-1.0	?	11.7%
CC(NC(=O)COC(=O)c1ccccc1O)C1CC2CCC1C2 (stereo unspecified)	-0.3%	nt	nt	nt	nt
Nc1ccc(NC(=O)c2cccc(C(=O)Nc3ccc(N)cc3Cl)c2)c(Cl)c1	-19.9%	-0.1	-10.3	-18.3%	-10.3%
COc1ccc(/C=C/C(=O)Nc2ccc3nc4n(c(=O)c3c2)CCCC4)cc1	?	0.6	-5.6	-16.7%	1.4%
SMILES	ELG1 repair inh	FBPA coupling cs	TSHR antagonist	Gal4-VP16 FLuc	RORg inh
O=C(CCCNC(=O)c1ccc(Cl)cc1)Nc1ccc(F)c(S(=O)(=O)N2CCOCC2)c1	-9.2%	nt	6.7	nt	nt
COc1ccc(-c2nn(-c3ccccc3)cc2/C=N/NC(N)=S)cc1OC	1.84µM*	0.5	1.3	1µM*	1.12µM*
CCC(=O)NC(c1ccccc1OC)c1ccc2cccnc2c1O (stereo unspecified)	4.11µM*	0.0	-7.3	5.01µM*	5.01µM*
C=CCSc1nc2ccccc2n1C(=O)/C=C/c1ccc(OC)c(OC)c1	?	-0.2	-3.1	11.2µM*	5.01µM*
O=c1[nH]c2ccc(Cl)cc2c(-c2ccccc2)c1SC(=S)N1CCOCC1	-19.3%	0.9	-5.2	4.47µM*	1µM*
c1coc(-c2nc3nc4ccccc4nc3n2-c2ccc3c(c2)OCCO3)c1	16.4µM*	-1.3	20.6	-4.7%	-1.5%
CCN(CC)S(=O)(=O)c1ccc(C(=O)NNc2nc(-c3ccccc3)c3cc(Br)ccc3n2)cc1	23.1µM*	8.9	-3.1	?	20µM*
CCS/C(N)=N/N=C/c1cc(C)ccc1O	?	-4.7	-15.2	2µM*	0.708µM*
O=C1CS/C(=N/N=C2CCCC2)N1	6.9%	3.3	3.3	?	7.94µM*
COc1ccc2c(=O)c3c(=O)n(Cc4ccco4)c(-c4cc(OC)c(OC)c(OC)c4)nc3oc2c1	13µM*	-0.9	-1.6	-15.1%	8.8%
CCOc1ccccc1NC(=S)NNS(=O)(=O)c1c(C)cc(C)cc1C	1.8%	-1.0	5.5	14.1µM*	10µM*
O=C(NC(=S)Nc1ccccc1Br)C1CCCC1	?	nt	-6.3	7.08µM*	3.16µM*
Cc1csc(/C(C#N)=N/O)n1	-10.5%	-1.5	6.1	?	20.1%
Cc1ccc(C)c(OC(=O)c2cccc(S(=O)(=O)N3CCN(C)CC3)c2)c1	8.2%	nt	7.9	-3.1%	42.4%
Cc1cccc(-n2ccnc2SCC(=O)Nc2nccs2)c1	?	2.4	-2.6	0.7%	-37.2%
c1ccc(CNc2ncnc3c2oc2ccccc23)nc1	?	0.6	-2.2	15.3%	19.8%
O=C(NC(=S)N1CCCCC1)c1cccs1	9.0%	-0.3	-0.9	1.26µM*	0.794µM*
COC(=O)c1ccc(NC(=O)CCN2C(=O)NC(C)(C)C2=O)cc1	19.9%	nt	21.1	nt	nt
O=C(Nc1ccc2nc(-c3ccco3)c(-c3ccco3)nc2c1)N1CCCCCC1	?	-36.8*	-8.2	-5.0%[0.365 µM]	-39.5%
O=C(Nc1cccc2c1CCCC2)c1ccccc1Cl	-17.3%	1.1	6.5	-9.5%	0.6%
Cc1ccc2c(c1)N=C(c1ccccc1)CC(C(Cl)Cl)=N2	?	-23.2	1.1	?	11.2µM*
S=C(NCc1ccc(Cl)cc1)Nc1ccccc1Cl	6.0%	-0.7	-5.0	?	12.6µM*
Cc1ccc(C(O)C2=CCCC2=O)cc1 (stereo unspecified)	nt	5.2	nt	2.4%	-10.2%
CCC1CCCCN1C(=S)NC(=O)c1cccc([N+](=O)[O-])c1 (stereo unspecified)	-15.3%	nt	-9.8	-89.0%	0.282µM*
O=C(O)CCC(=O)NNC(=O)c1ccc(-c2ccccc2)cc1	17.0%	-2.1	0.7	2.1%	-0.4%
